Assay outcomes as filed in PubChem.
D3 antag = D3 dopamine receptor (human) antagonism; P35462; D3R cells, DiscoveRx beta-arrestin luminescence, antagonist mode; stronger effect = lower value; max response, negative = inhibition, %; 360,000 compounds, 2.5% hits; in the data active = max response below about -50%; inconclusive = no clear call, values can overlap the other calls; also: % is scaled to controls: 0 for no effect and ±100 for the full control effect
Target sequence (P35462 whole entry, looked up): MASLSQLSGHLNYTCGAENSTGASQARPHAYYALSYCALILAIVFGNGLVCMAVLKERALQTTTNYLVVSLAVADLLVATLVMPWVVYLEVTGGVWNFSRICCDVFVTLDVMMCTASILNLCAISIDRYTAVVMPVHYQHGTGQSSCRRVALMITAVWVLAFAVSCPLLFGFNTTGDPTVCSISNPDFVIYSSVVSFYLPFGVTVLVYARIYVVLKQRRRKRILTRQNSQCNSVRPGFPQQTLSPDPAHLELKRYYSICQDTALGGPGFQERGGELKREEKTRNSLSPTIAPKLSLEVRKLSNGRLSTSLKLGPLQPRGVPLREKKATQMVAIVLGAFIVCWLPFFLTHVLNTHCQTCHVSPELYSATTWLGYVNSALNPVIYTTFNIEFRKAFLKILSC
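Cells expressing the human receptor were seeded at 1500 cells/well, incubated overnight at 37 degrees C in 5% CO2, then exposed to library compounds with dopamine controls for 90 minutes at 37 degrees C before luminescent detection.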
HepG2 tox-1 = HepG2 cytotoxicity, counter-screen for TGF-b inhibitors | HepG2 CAGA-GFP viability, ATP luminescence, 18 h | 410,000 compounds, 0.76% hits | AID 588856 | Potency, µM (top dose mostly 46.1 µM), inactives show at the highest dose activity change, negative = cytotoxicity, most hits filed as cytotoxic; also: potency is read from the fitted curve at half-maximal effect
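HepG2 CAGA-GFP cells (1000/well, DMEM with 1% FBS) received compound, then TGF-beta at 500 pg/mL final, and were incubated 18 hours at 37 degrees C. Viability was read by CellTiter-Glo luminescence. Media-only wells were set as complete cell-killing and DMSO as no toxicity.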
DRD3 agonist = D3 dopamine receptor (human) agonism | P35462 | D3R DiscoveRx beta-arrestin cells, luminescence, 90 min | max activation, % | 410,000 compounds, 0.58% hits; in the data active = max activation above about 30%; also: 0% is about no effect
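Cells at 1500/well, incubated overnight, then treated with pinned compounds (dopamine as control) for 90 min at 37 degrees C. DiscoveRx reagent added for 30 - 60 minutes at room temperature; luminescence read.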
S2 tox = reduces viability in counter-screen for ATXN expression inhibitors | S2 cells (HEK-293 line with an ATXN2-luciferase reporter) viability, CellTiter-Fluor protease fluorescence, 24 h | Potency, µM (doses to about 56.7 µM), usual class: cytotoxic | 400,000 compounds, 0.49% hits; also: potency is read from the fitted curve at half-maximal effect; nearly all actives have a fitted effect of over 40% in size
ATXN2 expr inh = inhibitors of ATXN2 expression; HEK-293 ATXN2-luciferase reporter, luminescence, 24 h; Potency, µM (series often up to 57 µM), inactives show at the top dose activity change, negative = inhibition, hits mostly inhibitors; 360,000 compounds, 0.72% hits; AID 1745845; also: potency is read from the fitted curve at half-maximal effect; % is scaled to controls: 0 for no effect and ±100 for the full control effect; nearly all actives have a fitted effect of over 55% in size
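ATXN2-luciferase reporter cells (luciferase flanked by upstream and downstream ATXN2 gene portions) were treated 24 h at 37 °C with compounds at up to 57 uM. SteadyGlo luminescence gave expression; GF-AFC fluorescence gave viability.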
TGFb SMAD3 inh = blocks TGF-b signaling. HepG2 CAGA-GFP TGF-b/SMAD3 reporter, GFP fluorescence, 18 h; TGF-beta stimulated, 500 pg/mL final. 410,000 compounds, 1.2% hits. Potency, µM (highest dose often 46.1 µM), without a hit: at the top dose activity, negative = inhibition, usual class: inhibitors; also: potency is read from the fitted curve at half-maximal effect; % is scaled to controls: 0 for no effect and ±100 for the full control effect; nearly all actives have a fitted effect of over 65% in size
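HEPG2 CAGA-GFP reporter cells (1000/well, DMEM with 1% FBS) received compounds, then recombinant TGF-beta at 500 pg/mL final for 18 hours at 37 degrees C. Per-cell GFP summed per well was normalised to unstimulated and stimulated DMSO controls before curve fitting.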
TGFb confirm = confirmation of TGF-b signaling inhibitors in HepG2 reporter cells; AID 720534; Potency, µM (top dose mostly 46.1 µM), inactives show top-dose activity, negative = inhibition, hits mostly inhibitors; HepG2 CAGA-GFP TGF-b reporter, GFP fluorescence, 18 h; cells stimulated with TGF-beta, 500 pg/mL; shares compounds with TGFb SMAD3 inh; 1,600 compounds, 63% hits; also: potency is read from the fitted curve at half-maximal effect; % is scaled to controls: 0 for no effect and ±100 for the full control effect; nearly all actives have a fitted effect of over 65% in size
HepG2 tox-2 = counter-screen for TGF-b inhibitors: cytotoxicity in HepG2 cells. shares compounds with TGFb SMAD3 inh. Potency, µM (titrated, usually from 46.1 µM), for the others: at the highest dose activity, negative = cytotoxicity, hits mostly inhibitors. 1,600 compounds, 27% hits. HepG2 CAGA-GFP viability, ATP luminescence, 18 h; cells stimulated with TGF-beta, 500 pg/mL; also: potency is read from the fitted curve at half-maximal effect; % is scaled to controls: 0 for no effect and ±100 for the full control effect; nearly all actives have a fitted effect of over 70% in size
CCL64 TGFb inh = blocks TGF-b signaling in CCL64 reporter cells. shares compounds with TGFb SMAD3 inh. AID 720536. 1,600 compounds, 41% hits. Potency, µM (highest dose often 46.1 µM), inactives show at the highest dose activity, negative = inhibition, most hits filed as inhibitors. CCL64 CAGA-GFP reporter, TGF-b stimulated, GFP fluorescence, 18 h; also: potency is read from the fitted curve at half-maximal effect; nearly all actives have a fitted effect of over 65% in size
TGFb COP inh = validation of TGF-b inhibitors in HepG2 COP promoter reporter; Potency, µM (top dose mostly 46.1 µM), inactives show at the top dose activity, negative = inhibition, usual class: inhibitors; AID 720537; shares compounds with TGFb SMAD3 inh; 1,600 compounds, 3% hits; HepG2 COP-GFP TGF-b reporter, GFP fluorescence, 18 h; cells stimulated by added recombinant TGF-beta; also: potency is read from the fitted curve at half-maximal effect; nearly all actives have a fitted effect of over 70% in size
* marks the source's active call; other numbers are inactive results; [ ] = dose if it differs, or a comment. A selection: hits, their analogues and other compounds. The true share with any hit is near 4.8%. Unless noted, calls follow the shape of the dose curve; as a rule, active = well fitted curve in the direction sought with a large enough effect; inconclusive = small, poorly fitted or top-dose-only effect, or another doubt; inactive = no such curve, though single readings can be large; an effect the other way counts as inactive or inconclusive.

How did Cc1ccc(Cl)cc1N1CCN(C(=O)c2cc3c(=O)[nH]c4ccccc4c3n2C)CC1 do in these assays?
D3 antag: 24; HepG2 tox-1: -28%; DRD3 agonist: 71*; S2 tox: inconclusive; ATXN2 expr inh: -30%; TGFb SMAD3 inh: inconclusive; TGFb confirm: inconclusive; HepG2 tox-2: inconclusive; CCL64 TGFb inh: -14%; TGFb COP inh: 20%

How did CC(C)(C)NC(=O)[C@H]1CC[C@H]2[C@@H]3CC=C4C=C(C(=O)O)CC[C@]4(C)[C@H]3CC[C@]12C do in these assays?
DRD3 agonist: -3; S2 tox: inactive

What do the screens show for `Brc1cccc(-c2nc3ccc(Br)cn3c2Cc2ccsc2)c1`?
D3 antag: 2; HepG2 tox-1: -7%; DRD3 agonist: 8; S2 tox: inconclusive; ATXN2 expr inh: 9%; TGFb SMAD3 inh: 11µM*; TGFb confirm: 23µM*; HepG2 tox-2: inconclusive; CCL64 TGFb inh: inconclusive; TGFb COP inh: -5%

Results for CCCCCCCCOC(=O)c1cc([N+](=O)[O-])c(Sc2ncnc3nc[nH]c23)c([N+](=O)[O-])c1 ?
D3 antag: -55*; HepG2 tox-1: 13µM*; DRD3 agonist: -12; ATXN2 expr inh: inconclusive; TGFb SMAD3 inh: 7.1µM*; TGFb confirm: 21µM*; HepG2 tox-2: 8.2µM*; CCL64 TGFb inh: 5.8µM*; TGFb COP inh: inconclusive

How did COc1ccc(/C=C/c2nc(C#N)c(N3CCCCC3)o2)cc1OC do in these assays?
HepG2 tox-1: -26%; DRD3 agonist: -16; ATXN2 expr inh: 10%; TGFb SMAD3 inh: -1%

What do the screens show for `c1ccc(Nc2nc(-c3ccncc3)nc3ccccc23)cc1`?
D3 antag: 65; HepG2 tox-1: -2%; DRD3 agonist: -5; S2 tox: inactive; ATXN2 expr inh: -25%; TGFb SMAD3 inh: 8%; TGFb confirm: -26%; HepG2 tox-2: -28%; CCL64 TGFb inh: -20%; TGFb COP inh: 2%

Results for Cc1cc(C)cc(C(=O)NC(=S)Nc2ccc(Cc3ccncc3)cc2)c1 ?
D3 antag: inconclusive; HepG2 tox-1: -25%; DRD3 agonist: -7; S2 tox: inactive; ATXN2 expr inh: -37%; TGFb SMAD3 inh: 7.1µM*; TGFb confirm: 13µM*; HepG2 tox-2: inconclusive; CCL64 TGFb inh: -24%; TGFb COP inh: 15%

What do the screens show for `CCOC(=O)CCc1ccc(NC(=O)/C=C/c2ccc([N+](=O)[O-])o2)cc1`?
D3 antag: 1; HepG2 tox-1: 10µM*; DRD3 agonist: -17; S2 tox: 8.4µM*; ATXN2 expr inh: inconclusive; TGFb SMAD3 inh: 4.5µM*; TGFb confirm: 9.2µM*; HepG2 tox-2: 13µM*; CCL64 TGFb inh: inconclusive; TGFb COP inh: -31%

What do the screens show for `O=C1c2cc(Cl)ccc2-c2c(O)cc(Cl)cc21`?
D3 antag: inconclusive; HepG2 tox-1: -15%; DRD3 agonist: -10; S2 tox: inactive; ATXN2 expr inh: inconclusive; TGFb SMAD3 inh: 11µM*; TGFb confirm: 12µM*; HepG2 tox-2: inconclusive; CCL64 TGFb inh: 8.2µM*; TGFb COP inh: 27%

How did COc1ccc(C[C@H](N)C(=O)N[C@H]2[C@@H](O)[C@H](n3cnc4c(N(C)C)ncnc43)O[C@@H]2CO)cc1 do in these assays?
D3 antag: 9; HepG2 tox-1: -80%; DRD3 agonist: -7; S2 tox: 0.71µM*; ATXN2 expr inh: 0.4µM*; TGFb SMAD3 inh: 3.2µM*; TGFb confirm: 5.2µM*; HepG2 tox-2: 2.1µM*; CCL64 TGFb inh: 2.9µM*; TGFb COP inh: inconclusive

How did CC(C)C[C@@H](CN1CCCC1CN1C(=S)NC[C@@H]1Cc1ccc(O)cc1)N1C[C@H](Cc2ccc(O)cc2)N(CC2CCCCCC2)C1=S (some centres not stated) do in these assays?
D3 antag: inconclusive; HepG2 tox-1: -111%; DRD3 agonist: -26; S2 tox: 28µM*; ATXN2 expr inh: inconclusive; TGFb SMAD3 inh: 5.6µM*; TGFb confirm: 21µM*; HepG2 tox-2: inconclusive; CCL64 TGFb inh: 13µM*; TGFb COP inh: inconclusive

How did CCOC(=O)c1cc(S(=O)(=O)N2CCN(c3ccc(F)cc3)CC2)[nH]n1 do in these assays?
HepG2 tox-1: -19%; DRD3 agonist: 15; S2 tox: inactive; ATXN2 expr inh: -7%; TGFb SMAD3 inh: -5%

What do the screens show for `COc1ccc(C(=O)/C(C#N)=N/Nc2ccccc2[N+](=O)[O-])cc1`?
D3 antag: inconclusive; HepG2 tox-1: -18%; DRD3 agonist: -11; S2 tox: inconclusive; ATXN2 expr inh: -9%; TGFb SMAD3 inh: 1.1µM*; TGFb confirm: 10µM*; HepG2 tox-2: inconclusive; CCL64 TGFb inh: inconclusive; TGFb COP inh: 1%

What do the screens show for `CC1=C(C(=O)OCC(C)C)C(c2cc3c(cc2Br)OCO3)NC(=O)N1C` (configuration not stated)?
D3 antag: 12; HepG2 tox-1: -30%; DRD3 agonist: 3; S2 tox: inactive; ATXN2 expr inh: 4%; TGFb SMAD3 inh: inconclusive

How did COc1ccc2cc(CN(CC3CCCO3)C(=S)Nc3ccccc3)c(=O)[nH]c2c1 (configuration not stated) do in these assays?
D3 antag: inconclusive; HepG2 tox-1: -27%; DRD3 agonist: -11; S2 tox: inactive; ATXN2 expr inh: -29%; TGFb SMAD3 inh: -27%

Results for CN(C)CCNC(=O)c1cccc2nc3c(ccc4ccccc43)nc12 ?
D3 antag: -28; HepG2 tox-1: -67%; DRD3 agonist: -23; S2 tox: inconclusive; ATXN2 expr inh: 0%; TGFb SMAD3 inh: inconclusive
